{
  "source": "PubChem BioAssay (NCATS)",
  "key": {"[1]": {"assay": "Cytotoxicity counterscreen for inhibitors of SARS-CoV-2 cell entry (AID 1645845); further: nearly all actives have a fitted effect of over 50% in size", "method_in_brief": "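After a 15 min room-temperature ATPLite 1step step, luminescence reflected ATP remaining in HEK293-ACE2 cells exposed to compound for 1 h plus 48 h at 37 C, with percent activity set by cell and no-cell controls.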"}, "[2]": {"assay": "Primary qHTS to identify inhibitors of SARS-CoV-2 cell entry (AID 1645846); further: nearly all actives have a fitted effect of over 45% in size; further: potency means the concentration at half of the fitted maximal effect", "conditions": "activity change, negative = inhibition: at 57.1 µM (top of the series) unless noted", "method_in_brief": "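Entry measured by luciferase signal 48 h after adding SARS-CoV-2-S pseudotyped MLV particles to HEK293-ACE2 cells preincubated 1 h with compounds. Normalisation: bald particles and spike particles.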"}, "[3]": {"assay": "Primary qHTS for inhibitors of nuclear receptor binding SET domain protein 2 (NSD2) in an isogenic RCH-ACV NSD2 p.E1099K mutant (9B) (AID 1645876; active means well fitted curve in the direction sought with a large enough effect; an effect the other way counts as inactive or inconclusive; further: nearly all actives have a fitted effect of over 70% in size; further: potency means the concentration at half of the fitted maximal effect)"}, "[4]": {"assay": "Primary qHTS for inhibitors of nuclear receptor binding SET domain protein 2 (NSD2) in an RCH-ACV wild type WT cells (2C) (AID 1645877; active means well fitted curve in the direction sought with a large enough effect; an effect the other way counts as inactive or inconclusive; further: nearly all actives have a fitted effect of over 70% in size; further: potency means the concentration at half of the fitted maximal effect)"}, "[5]": {"assay": "VSVG counterscreen qHTS to identify inhibitors of SARS-CoV-2 cell entry (AID 1645847); further: potency means the concentration at half of the fitted maximal effect; nearly all actives have a fitted effect of over 65% in size", "method_in_brief": "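Luminescence read after 48 h infection at 37 C with VSV-G-pseudotyped MLV particles, following 1 h compound exposure of Expi293F cells stably expressing human ACE2; scaled between bald particle and VSV-G particle wells.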"}, "[6]": {"biological_target": "Papain (Carica papaya) (UniProt P00784)", "sequence (P00784 whole entry, looked up)": "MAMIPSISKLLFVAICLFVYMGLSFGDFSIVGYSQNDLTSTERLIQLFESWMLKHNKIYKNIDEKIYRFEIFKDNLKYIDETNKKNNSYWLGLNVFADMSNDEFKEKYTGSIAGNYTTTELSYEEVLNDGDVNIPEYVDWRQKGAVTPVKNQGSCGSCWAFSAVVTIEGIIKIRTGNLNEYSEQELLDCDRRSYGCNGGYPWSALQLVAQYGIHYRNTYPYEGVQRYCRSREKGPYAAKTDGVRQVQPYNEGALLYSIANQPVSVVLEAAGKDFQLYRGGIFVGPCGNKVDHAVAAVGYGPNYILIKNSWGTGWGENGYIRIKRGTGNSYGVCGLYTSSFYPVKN", "assay": "Primary qHTS assay for inhibitors of the protease papain (AID 1645873; active means well fitted curve in the direction sought with a large enough effect; an effect the other way counts as inactive or inconclusive;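 further: papain turnover of Z-FR-AMC read as the AMC fluorescence gain over 10 min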)"}, "[7]": {"biological_target": "Catechol O-methyltransferase (Homo sapiens) (UniProt P21964)", "sequence (P21964 whole entry, looked up)": "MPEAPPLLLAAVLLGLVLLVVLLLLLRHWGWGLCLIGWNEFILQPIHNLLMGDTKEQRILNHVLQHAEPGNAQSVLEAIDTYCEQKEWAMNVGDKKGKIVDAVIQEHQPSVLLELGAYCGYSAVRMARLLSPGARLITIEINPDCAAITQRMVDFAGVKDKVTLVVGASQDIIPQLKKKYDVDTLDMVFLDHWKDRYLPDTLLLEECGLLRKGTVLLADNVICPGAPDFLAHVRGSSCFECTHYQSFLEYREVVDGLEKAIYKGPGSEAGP", "assay": "Confirmatory Screen for Target Class Profiling of Small Molecule Inhibitors of Methyltransferases (AID 1745852)", "conditions": "MTase-Glo luminescence, SAH detection, recombinant enzyme; measured here: COMT max response; stronger effect = lower value"}, "[8]": {"biological_target": "Guanidinoacetate N-methyltransferase (Homo sapiens) (UniProt Q14353)", "assay": "Confirmatory Screen for Target Class Profiling of Small Molecule Inhibitors of Methyltransferases (AID 1745852)", "conditions": "MTase-Glo luminescence, SAH detection, recombinant enzyme; activity change, negative = inhibition: at 57.3 µM (top of the series)"}},
  "note": "Where “and” joins values, the source holds several entries; their conditions need not be identical. Equal values may be shown once. Records with an inconclusive call do not appear. Where a call stands in place of a potency, no number is given. The source holds several records for some structures; these can differ, active in one and inactive in another. Calls of active or inactive are those of the source. Unless noted, the call rests on the fitted dose curve.",
  "data": [
    {"smiles": "CCOP(=O)(OCC)C(C)NC(=O)N(CCCl)N=O", "note": "(stereo not given)", "values": [
      {"measurement": "Potency", "setting": "[1]", "result": "inactive"},
      {"measurement": "Potency", "setting": "[2]", "result": "inactive"},
      {"measurement": "activity change, negative = inhibition", "setting": "[2]", "result": -18.4, "unit": "%"},
      {"measurement": "Potency", "setting": "[3]", "result": "inactive"},
      {"measurement": "Potency", "setting": "[4]", "result": "inactive"}
    ]},
    {"smiles": "COc1ccc(-c2c(-c3ccc(O)cc3O)n[nH]c2C)cc1", "values": [
      {"measurement": "Potency", "setting": "[1]", "result": "inactive"},
      {"measurement": "activity change, negative = inhibition", "setting": "[2]", "result": -56.7, "unit": "%"},
      {"measurement": "Potency", "setting": "[5]", "result": "12.4 µM (active)"}
    ]},
    {"smiles": "COc1cc2c(Oc3ccc(NC(=O)C4(C(=O)Nc5ccc(F)cc5)CC4)cc3F)ccnc2cc1OCCCN1CCOCC1", "values": [
      {"measurement": "Potency", "setting": "[2]", "result": "8.91 µM (active)"}
    ]},
    {"smiles": "CN(C)CCN(C)C(=O)c1ccc(NC(=O)Nc2ccc(-c3nc(N4CCOCC4)c4ccn(CC(F)(F)F)c4n3)cc2)cc1", "values": [
      {"measurement": "activity change, negative = inhibition", "setting": "[2]", "result": -96.8, "unit": "%"}
    ]},
    {"smiles": "CC(=O)c1c(C)c2cnc(Nc3ccc(N4CCNCC4)cn3)nc2n(C2CCCC2)c1=O", "values": [
      {"measurement": "Potency", "setting": "[1]", "result": "inactive"},
      {"measurement": "Potency", "setting": "[5]", "result": "6.81 µM (active)"}
    ]},
    {"smiles": "CC(C)(C)COc1ccc(-n2cc(C(=O)O)cn2)cc1C#N", "values": [
      {"measurement": "activity change, negative = inhibition", "setting": "[2]", "result": -72.8, "unit": "%"}
    ]},
    {"smiles": "COc1cc2nccc(Oc3ccc(NC(=O)C4(C(=O)Nc5ccc(F)cc5)CC4)cc3)c2cc1OC", "values": [
      {"measurement": "Potency", "setting": "[1]", "result": "inactive"},
      {"measurement": "Potency", "setting": "[5]", "result": "8.57 µM (active)"}
    ]},
    {"smiles": "CCCN1CCO[C@@H]2c3cc(O)ccc3OC[C@H]21", "values": [
      {"measurement": "Potency", "setting": "[1]", "result": "inactive"},
      {"measurement": "Potency", "setting": "[2]", "result": "inactive"},
      {"measurement": "Potency", "setting": "[6]", "result": "inactive"},
      {"measurement": "Potency", "setting": "[3]", "result": "inactive"},
      {"measurement": "Potency", "setting": "[4]", "result": "inactive"}
    ]},
    {"smiles": "c1ccc2c(CN3CCNCC3)cccc2c1", "values": [
      {"measurement": "Potency", "setting": "[1]", "result": "inactive"},
      {"measurement": "activity change, negative = inhibition", "setting": "[2]", "result": -23.2, "unit": "%"},
      {"measurement": "Potency", "setting": "[3]", "result": "inactive"},
      {"measurement": "Potency", "setting": "[4]", "result": "inactive"}
    ]},
    {"smiles": "COc1cc([C@@H]2c3cc4c(cc3[C@@H](O)C3COC(=O)C32)OCO4)cc(OC)c1O", "note": "(stereo not given in full)", "values": [
      {"measurement": "Potency", "setting": "[1]", "result": "inactive"},
      {"measurement": "Potency", "setting": "[5]", "result": "0.541 µM (active)"},
      {"measurement": "Potency", "setting": "[3]", "result": "417 nM (active)"},
      {"measurement": "Potency", "setting": "[4]", "result": "372 nM (active)"}
    ]},
    {"smiles": "CCCS(=O)(=O)Nc1ccc(F)c(C(=O)c2c[nH]c3ncc(-c4ccc(Cl)cc4)cc23)c1F", "values": [
      {"measurement": "Potency", "setting": "[1]", "result": "inactive"},
      {"measurement": "activity change, negative = inhibition", "setting": "[2]", "result": -8.78, "unit": "%"},
      {"measurement": "Potency", "setting": "[5]", "result": "21.5 µM (active)"}
    ]},
    {"smiles": "COC(=O)c1ccc2c(C(=Nc3ccc(N(C)C(=O)CN4CCN(C)CC4)cc3)c3ccccc3)c(O)[nH]c2c1", "values": [
      {"measurement": "Potency", "setting": "[1]", "result": "inactive"},
      {"measurement": "Potency", "setting": "[2]", "result": "17.8 µM (active)"},
      {"measurement": "activity change, negative = inhibition", "setting": "[2]", "result": -18.4, "unit": "%"}
    ]},
    {"smiles": "CC1=C(C/C=C(\\C)CCC[C@H](C)CCC[C@H](C)CCCC(C)C)C(=O)c2ccccc2C1=O", "values": [
      {"measurement": "Potency", "setting": "[2]", "result": "inactive"}
    ]},
    {"smiles": "O=C(O)c1ccc2cc(-c3ccc(O)c(C45CC6CC(CC(C6)C4)C5)c3)ccc2c1", "values": [
      {"measurement": "Potency", "setting": "[2]", "result": "1.58 µM (active)"}
    ]},
    {"smiles": "CC[C@@H](C(N)=O)N1CCCC1=O", "values": [
      {"measurement": "Potency", "setting": "[1]", "result": "inactive"},
      {"measurement": "activity change, negative = inhibition", "setting": "[2]", "result": -1.29, "unit": "%"},
      {"measurement": "Potency", "setting": "[6]", "result": "inactive"},
      {"measurement": "Potency", "setting": "[3]", "result": "inactive"},
      {"measurement": "Potency", "setting": "[4]", "result": "inactive"}
    ]},
    {"smiles": "CCNC(=O)C[C@@H]1N=C(c2ccc(Cl)cc2)c2cc(OC)ccc2-n2c(C)nnc21", "values": [
      {"measurement": "Potency", "setting": "[3]", "result": "459 nM (active) and 590 nM (active)"},
      {"measurement": "Potency", "setting": "[4]", "result": "459 nM (active) and 833 nM (active)"}
    ]},
    {"smiles": "CNCCc1ccc(O)c(O)c1", "values": [
      {"measurement": "Potency", "setting": "[6]", "result": "inactive"},
      {"measurement": "activity", "setting": "[7]", "result": 109, "unit": "%"},
      {"measurement": "activity change, negative = inhibition", "setting": "[8]", "result": 3.55, "unit": "%"}
    ]},
    {"smiles": "CCCN(CCC)[C@@H]1CCc2ccc(O)cc2C1", "values": [
      {"measurement": "Potency", "setting": "[6]", "result": "inactive"},
      {"measurement": "activity", "setting": "[7]", "result": 3.68, "unit": "%"},
      {"measurement": "activity change, negative = inhibition", "setting": "[8]", "result": 1.97, "unit": "%"}
    ]},
    {"smiles": "NC(=O)CN1CC(O)CC1=O", "note": "(stereo not given)", "values": [
      {"measurement": "Potency", "setting": "[6]", "result": "inactive"}
    ]},
    {"smiles": "CS(=O)(=O)c1cccc(CNc2nc(Nc3ccc4c(c3)CCC(=O)N4)ncc2C(F)(F)F)c1", "values": [
      {"measurement": "Potency", "setting": "[5]", "result": "4.29 µM (active)"}
    ]},
    {"smiles": "Nc1ccc(Cl)cc1", "values": [
      {"measurement": "Potency", "setting": "[3]", "result": "inactive"},
      {"measurement": "Potency", "setting": "[4]", "result": "inactive"}
    ]},
    {"smiles": "CC(C)(C)c1cc(C=C(C#N)C#N)cc(Br)c1O", "values": [
      {"measurement": "Potency", "setting": "[2]", "result": "inactive"},
      {"measurement": "Potency", "setting": "[3]", "result": "inactive"},
      {"measurement": "Potency", "setting": "[4]", "result": "16.4 µM (active) and inactive"}
    ]},
    {"smiles": "CC1(N2CCC(n3c([C@@H]4CCCNC4)nc4ccccc43)CC2)CCCCCCC1", "values": [
      {"measurement": "Potency", "setting": "[2]", "result": "5.01 µM (active)"},
      {"measurement": "Potency", "setting": "[3]", "result": "8.17 µM (active) and 14.8 µM (active)"},
      {"measurement": "Potency", "setting": "[4]", "result": "7.28 µM (active) and 13.2 µM (active)"}
    ]},
    {"smiles": "O=C(c1ccc(Nc2nccc(-c3cc4ccccc4s3)n2)cc1)N1CCC(N2CCCC2)CC1", "values": [
      {"measurement": "Potency", "setting": "[2]", "result": "11.2 µM (active)"}
    ]}
  ]
}
